Screening results as filed in PubChem BioAssay.
SSB-PriA inh – inhibitors of Klebsiella pneumoniae PriA binding to SSB C-terminal tail; AlphaScreen SSBct-PriA binding, biotinylated peptide; AID 1272365; inhibition, % at 33 µM; 0.6% of 430,000 active; in the data active means inhibition mostly above about 37%, no sharp cut-off; inactive means mostly below about 20%
PfHsp40 rescue – restores yeast growth despite PfHsp40 toxicity | AID 504582 | 0.68% of 340,000 active | growth rescue, % at 12.5 µM | S. cerevisiae expressing PfHsp40, growth rescue, ATP luminescence; in the data active means growth rescue above about 28%, passing the limit was not always enough; inconclusive means no clear call, values can overlap the other calls;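 further: yeast W303a lacking pdr1 and pdr3 grown in galactose medium; growth measured after three days at 30 °C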
Sa RN4220 lethal – kills Staphylococcus aureus RN4220. S. aureus RN4220 growth, OD600, 16 h. inhibition, % (test concentration not listed). 0.33% of 330,000 active; in the data active means inhibition above about 85%
VHR inh abs – blocks human VHR1 dual specificity phosphatase | recombinant VHR phosphatase, pNPP absorbance | 0.52% of 290,000 active | inhibition, % at 13.3 µM | P51452 | AID 1654; in the data active means inhibition above about 50%
Target sequence (P51452 whole entry, looked up): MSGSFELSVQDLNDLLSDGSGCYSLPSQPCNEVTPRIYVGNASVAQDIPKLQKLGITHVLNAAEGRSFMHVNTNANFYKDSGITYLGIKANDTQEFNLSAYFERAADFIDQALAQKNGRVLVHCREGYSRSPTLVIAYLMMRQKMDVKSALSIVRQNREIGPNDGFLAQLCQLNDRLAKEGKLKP
Sa ugtP lethal – growth inhibition of S. aureus ugtP deletion strain; AID 1259309; S. aureus RN4220 ugtP deletion, OD600 growth, 16 h; 0.54% of 330,000 active; growth inhibition, % (test concentration not listed); in the data active means growth inhibition above about 68%
Mtb hypoxia rep – reduces hypoxia-regulated biosensor signal in M. tuberculosis | M. tuberculosis hypoxia-regulated fluorescent reporter, fluorescence | fluorescence inhibition, % (test concentration not listed) | 0.1% of 300,000 active | AID 1159583; in the data active means fluorescence inhibition mostly above about 23%, no sharp cut-off; inactive means mostly below about 17%
A number is an active result; 0 = inactive; ? = inconclusive; - = no result shown; ! = not confirmed by another sample. Rows were chosen to be rich in hits. Some 1.8% of all compounds tested hit in one or more screens of this group.

SMILES	SSB-PriA inh	PfHsp40 rescue	Sa RN4220 lethal	VHR inh abs	Sa ugtP lethal	Mtb hypoxia rep
O=C(NCC(c1cccs1)N1CCOCC1)c1cnccn1 (stereo unspecified)	0	-	-	-	-	-
COc1cc(C(=O)O)c(N)cc1O	0	-	-	-	-	-
N#Cc1ccc(NCC(=O)N2CCN(S(=O)(=O)c3ccccc3)CC2)cc1	0	0	0	-	0	43
C[n+]1c(-c2ccc(C=NNC(=O)c3ccc(C(=O)NN=Cc4ccc(-c5cn6ccccc6[n+]5C)cc4)cc3)cc2)cn2ccccc21	-	92	-	-	-	-
Cc1ccsc1C=NN1CCN(c2ccccn2)CC1	-	-	0	-	0	0
CC(=NNc1ccnc2cc(Cl)ccc12)c1ccc(N)cc1	71	-	0	-	0	0
COC(=O)c1ccc([C@H](NC(=O)c2ccco2)[C@]2(C)C[C@H]2C2CCCCC2)cc1	0	67.9	-	-	-	-
OC(c1ccccn1)(c1ccccn1)c1ccccn1	79	0	0	0	0	0
NC(=O)C1(N2CCCCC2)CCN(C(=O)c2ccccc2)CC1	0	0	0	0	0	0
CCOCC(=O)Nc1cccc(-c2csc(Nc3ccccc3F)n2)c1	0	-	-	-	-	-
O=c1cnnc(NN=Cc2ccccn2)[nH]1	71	-	0	-	0	0
O=C(NC(=S)N1CCN(c2ccc([N+](=O)[O-])cc2)CC1)c1ccco1	0	0	0	53.0	0	0
CCCc1cc(=O)[nH]c(SCc2ccc(C(=O)OC)cc2)n1	0	-	-	-	-	-
Cn1cccc1CN(Cc1cccs1)S(=O)(=O)c1cc2c3c(c1)CCN3C(=O)CC2	0	-	-	-	-	-
O=C(Nc1ccc2c(c1)OCO2)c1ccc(N2CCCC2)c([N+](=O)[O-])c1	39	0	0	0	0	0
O=C(Nc1nc(-c2nc3ccccc3s2)cs1)c1cc(-c2ccccc2)nc2ccccc12	0	-	-	-	-	-
COc1ccc(C(=O)Oc2ccc3cc(-c4nc5ccccc5n4C)c(=O)oc3c2)cc1	0	-	-	-	-	-
CSc1ccccc1C(=O)N(CCc1cccs1)Cc1cccnc1	0	-	-	-	-	-
NNC(=O)c1[nH]c2ccccc2c1-c1ccccc1	102	0	-	0	-	-
COc1cc2c(cc1NC(=O)CCC(=O)O)oc1ccccc12	0	0	0	0	0	0
O=C(NCc1ccncc1)c1ccccc1Nc1ccc(SC(F)F)cc1	0	473.7	0	0	0	0
CCc1ccc2nc(N(CCN(C)C)C(=O)c3ccc4ccccc4c3)sc2c1	0	0	0	0	0	0
c1ccc(-c2nc(NC3CCCCC3)c3ccccc3n2)nc1	57	-	-	-	-	-
O=C(NN=Cc1ccc([N+](=O)[O-])cc1)c1ccncc1	0	0	0	-	0	0
CCOC(=O)C1C2COc3cc(OC)ccc3C2N2C(=O)N(c3cccc(Cl)c3)C(=O)[C@]12C (stereo partly specified)	-	-	0	-	0	0
SMILES	SSB-PriA inh	PfHsp40 rescue	Sa RN4220 lethal	VHR inh abs	Sa ugtP lethal	Mtb hypoxia rep
O=[N+]([O-])c1cccnc1Sc1ccccc1	82	-	-	-	-	-
Cn1nc(CN(Cc2ccco2)C(=O)N2CCN(S(C)(=O)=O)C2=O)c2c1CCC2	84	-	-	-	-	-
O=C(CC1CCCCC1)NCC1CN(c2ccc3c(c2)OCO3)C(=O)O1 (stereo unspecified)	0	-	-	-	-	-
N#CC1=C(N)N(c2ccccc2C#N)C2=C(C(=O)CCC2)C1c1ccsc1 (stereo unspecified)	0	0	0	0	0	0
O=S(=O)(O)c1ccc(O)c2ncccc12	99	-	-	-	-	-
O=C(CCc1ccccc1F)Nc1ccc2c(c1)CN(C(=O)c1cccs1)CC2	0	-	-	-	-	-
NC(=O)c1ccsc1NC(=O)c1ccc2ncsc2c1	0	-	-	-	-	-
Cc1onc(-c2ccccc2Cl)c1C(=O)Nc1ccc2c(c1)OCO2	0	0	0	51	0	0
O=C(c1cccs1)N1CCc2ccc(NS(=O)(=O)CCc3ccccc3)cc2C1	0	-	-	-	-	-
CNc1nc(NN)nc(Nc2ccccc2)n1	105	0	0	0	0	0
COc1ccc(CNC(=O)[C@]2(C)CCC[C@@]3(C)C4CC[C@@]5(C)C[C@]4(CCC32)CC5=O)cc1 (stereo partly specified)	0	162.5	0	-	0	0
CCN1CCCc2cc(CCNC(=O)C(=O)Nc3cccc(NC(C)=O)c3)ccc21	54	-	-	-	-	-
COc1ccc(CNC(=O)c2cn(-c3cccc(Cl)c3)nn2)c(OC)c1	0	-	-	-	-	-
O=C(NC[C@]1(O)CCOc2ccccc21)C1c2ccccc2Oc2ccccc21	0	-	-	-	-	-
COc1ccccc1[C@@H](O)Cn1cc(C(=O)N2CCN(C(=O)OC(C)(C)C)CC2)nn1	0	-	-	-	-	-
O=S(=O)(NC1CCCCCC1)c1ccc(Br)s1	0	59	0	0	0	0
O=c1cc(-c2ccccc2)[nH]n1-c1ccccc1	0	0	0	-	0	0
COc1ccc(C(=O)c2ccc(Cl)cc2)c2ccccc12	0	0	0	0	96	-
O=C(c1ccco1)N(CC1CCCO1)c1nc(-c2ccccc2)cs1 (stereo unspecified)	0	0	0	0	86	0
O=C(CN1C(=O)CNC1=O)Nc1cccc2ccccc12	0	-	-	-	-	-
CCCc1cc(=O)[nH]c(-n2nc(C)cc2NC(=O)C2(c3ccc(Cl)cc3)CCCC2)n1	0	-	-	-	-	-
COc1ccc(NC(=O)c2c(-c3c(F)cccc3Cl)noc2C)cc1[N+](=O)[O-]	66	-	-	-	-	-
Clc1ccc(/C=C/c2nc3ccccc3[nH]2)c(Cl)c1	0	0	0	0	92	0
COc1ccc(CC(=O)NC2CC2)cc1OC	0	0	0	53	0	0
O=C(Nc1ccc(Cl)cc1)Nc1ccc(Cl)c(Cl)c1	0	-	-	-	-	-
SMILES	SSB-PriA inh	PfHsp40 rescue	Sa RN4220 lethal	VHR inh abs	Sa ugtP lethal	Mtb hypoxia rep
C/C(=N\N=C(/N)SC1CC(=O)N(c2ccc(Cl)c(Cl)c2)C1=O)c1cccs1 (stereo unspecified)	-	37	-	0	-	-
Cc1ccc2sc(NNC(=O)c3nc4ccccc4s3)nc2c1C	58	-	-	-	-	-
C(=C\c1nc(N2CCCC2)c2ccccc2n1)/c1ccccc1	0	0	0	0	0	45
Cc1ccc(C(NC(N)=O)c2ccccc2)cc1 (stereo unspecified)	0	0	0	0	0	0
COc1ccc(NC(=O)CSc2ccc(-c3ccccn3)nn2)cc1	0	-	-	-	-	-
Cc1onc(-c2ccccc2Cl)c1C(=O)NCCN1Cc2ccccc2C1=O	47	0	0	0	0	0
CCOc1ccc2oc(C(=O)OCC(=O)NC3CCCCC3)c(C)c2c1	0	0	0	-	0	32
COC(=O)C1=C(C)N(CC2CC2)C(=NCc2cccc(Cl)c2)NC1c1ccccc1 (stereo unspecified)	-	-	0	-	0	0
